# Results from PubChem BioAssay AID1918990 (ICCB-Longwood Screening Facility, Harvard Medical School, 2023).
# The campaign covered roughly 29,000 compounds. About 85 (0.3%) were called active. What follows is part of a selection rich in actives, with near analogues and random picks from the rest. Unmarked numbers belong to inactive results.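 Rule for the calls: active = replicate mean overnight rise in green fluorescent reporter signal, 3 or more SD over negative controls; inactive = the rest.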
# Assay: fixK promoter GFP reporter activation – B. multivorans, primary screen (AID 1918990)
# Settings: 18 h, hits give high values
row,Structure (SMILES),z-score
1,Cc1ccc(C(=O)Nc2ccc3[nH]c(=O)c(=O)[nH]c3c2)cc1,-0.29
2,CC(Sc1oc(-c2ccco2)nc1S(=O)(=O)c1ccc(Br)cc1)c1ccccc1 (centres undefined),-1.12
3,COc1cccc(CNC(=O)CCC(=O)N2CC3CCCN3c3ccccc32)c1 (centres undefined),-0.45
4,COc1cccc(NC(=O)C2CCN(c3cc(C)nc4c(-c5ccc(Cl)cc5)c(C)nn34)CC2)c1,-0.45
5,Nc1ccnc(N2CCCC(c3[nH]ncc3-c3ccc(F)cc3)C2)n1 (centres undefined),-0.16
6,COC(=O)c1c(NC(=O)c2cc(=O)c3c(C)cc(C)cc3o2)sc2c1CCCC2,-1.12
7,COc1ccccc1-c1cc(C(F)(F)F)nc(S(=O)(=O)CCCC(=O)Nc2ccc(F)cc2F)n1,-0.87
8,CC(=O)c1c(C)n(S(=O)(=O)c2ccc(Cl)cc2)c2ccc(NS(=O)(=O)c3ccc(Cl)cc3)cc12,-0.71
9,Cc1ccc(-c2nc3cccc(C)n3c2Nc2ccc3c(c2)OCCO3)cc1,0.46
10,CCOC(=O)c1c(NC(=O)COc2cc(C)ccc2C(C)C)sc(C)c1C,-0.34
11,CCCOc1ccc(CNC(=O)C2CCN(c3nn4c(=O)cc(C)nc4s3)CC2)cc1,0.43
12,CCOC(=O)c1cnc2c(C)cc(C)cc2c1Nc1ccc(N2CCOCC2)cc1,-0.2
13,Cc1cc(C)nc(CCNC(=O)N(Cc2ccncc2)CC2CCC(=O)N2)n1 (centres undefined),0.83
14,CC(=O)N1CCCCC1C(=O)Nc1cccc(-n2cccn2)c1 (centres undefined),-4.62
15,Cc1ccc(-n2nc(CO)c(C(=O)NCCc3ccccc3)n2)cc1,-0.78
16,CCOC(=O)c1c(NC(=O)/C(C#N)=C/c2ccccc2)sc2c1CCC2,-0.67
17,O=C1CCC2(CCCN(C(=O)c3n[nH]c4c3CCCC4)C2)CN1CC1CC1 (centres undefined),-0.52
18,Cc1ccc(CN(C)S(=O)(=O)c2c(Cl)nc3sccn23)o1,1.01
19,COc1ccc2c(c1)c(=O)c(S(=O)(=O)c1ccc(F)cc1)cn2CC(=O)Nc1ccc(C)cc1C,-1.75
20,CCC(=O)N1CCc2cc(S(=O)(=O)CCC(=O)N3CCN(c4ccccc4F)CC3)ccc21,-1.64
21,O=C(NC1CCCC1Cc1ccc(F)cc1)c1cccc(=O)[nH]1 (centres undefined),0.15
22,CCCc1noc(C2CCC(=O)N(Cc3ccc(Cl)cc3)C2)n1 (centres undefined),-0.44
23,CCOC(=O)C1CCCN(C(=O)Cn2ncc3c(C)n(Cc4ccc(F)cc4)c(C)c3c2=O)C1 (centres undefined),0.33

row,Structure (SMILES),z-score
1,COc1cc(C2c3c(oc4ccccc4c3=O)C(=O)N2c2nc(C)c(C)s2)ccc1O (centres undefined),-1
2,Cc1cc(OCC(=O)Nc2ncn[nH]2)c(C)c(C)c1Br,0.56
3,COc1ccccc1Nc1cc(C(=O)NCCCN(C)C2CCCCC2)c2ccccc2n1,-0.07
4,CCCn1nccc1S(=O)(=O)NCc1csc(-c2cnccn2)n1,-1.08
5,Cc1ccc(C(=O)NCCc2nc(N)cc(=O)[nH]2)n1C(F)F,-0.52
6,COc1ccc(Cl)cc1NC(=O)NCC1CCN(Cc2ccccc2F)CC1,-7.23
7,CCc1ccccc1NC(=O)N1CCC2(CC1)Oc1ccccc1C(=O)N2Cc1ccccc1F,-0.81
8,CC(C)Cn1c(=O)c2ccccc2n2c(CCC(=O)N3CCN(c4cccc(Cl)c4)CC3)nnc12,-1.08
9,Cc1ccc(OCC(=O)NC(c2ccc3c(c2)CCO3)C2CC(O)C2)cc1 (centres undefined),0.72
10,Cc1ccc(C(=O)Nc2ccccc2F)cc1S(=O)(=O)N1CCOCC1,-1.43
11,O=C1CC(c2nnc(Cc3ccc(Cl)cc3)o2)CN1c1ccccc1 (centres undefined),0.07
12,CCOC(=O)c1cc2c(=O)n3ccccc3nc2n(CCCOC)c1=NC(=O)C(C)(C)Oc1ccc(Cl)cc1,-0.51
13,COc1ccc(CNc2nc(-c3ccccc3)nn2C(=O)c2ccccc2OC)cc1,0.5
14,Cc1ccc(C)c(N2CCN(C(=O)CN3C(=O)COc4ccc(S(=O)(=O)N5CCCCCC5)cc43)CC2)c1,-0.13
15,CCN1CCc2nc3sc(C(=O)Nc4ccccc4OC(F)(F)F)c(N)c3cc2C1,-0.04
16,CCc1ccccc1NS(=O)(=O)c1ccc2nc(-c3ccccc3)[nH]c2c1,-1.16
17,COc1cc(Br)cc2cc(S(=O)(=O)c3ccccc3)c(=O)oc12,-0.19
18,CCC(=O)N1CCc2cc(Br)cc(S(=O)(=O)CCC(=O)NCc3ccccc3OC)c21,-0.86
19,COC(=O)c1ccc(N2CCN(C(=O)c3csc(C)n3)CC2)cc1,-0.55
20,CCC(=O)N1CCc2cc(Br)cc(S(=O)(=O)CCC(=O)NCCc3ccc(OC)c(OC)c3)c21,2.58
21,CCCN1CCN(CCCNC(=O)Cn2nc(CC)n3c(cc4occc43)c2=O)CC1,0.72
22,Cn1c(=O)c2c(nc(SCC(=O)Nc3ccc(F)cc3)n2Cc2ccccc2)n(C)c1=O,-1.14
23,COc1cc(C(=O)N2CCC(O)(c3ccc(C)cn3)CC2)nc(OC)n1,-2.73

row,Structure (SMILES),z-score
1,CCOc1ccccc1C(=O)NC1(C(F)(F)F)NC(=O)N(CCc2ccc(OC)c(OC)c2)C1=O (centres undefined),-3.27
2,COc1ccc(CNc2nc(-c3ccc(Cl)cc3)nn2S(=O)(=O)c2ccc(C)cc2)cc1,-1.03
3,COc1cccc2c1C1(CCN(C(=O)c3ccccn3)CC1)OCC2,0.69
4,c1ccc(-c2noc(CCn3ccnc3-c3cnsc3)n2)nc1,0.47
5,COc1ccc(NC(=O)CSc2nc3ncccc3[nH]2)c(OC)c1,1.38
6,COc1ccc(CNC(=O)c2cc3c(=O)[nH]c4ccc(C)cc4c3s2)c(OC)c1,-1.16
7,COC(=O)c1ccc(C2C(C(=O)Nc3ccccc3)=C(C)Nc3nc4ccccc4n32)cc1 (centres undefined),-1.77
8,CN1CCCn2nc(C(=O)NCCCCc3ccccc3)cc2C1,-1.24
9,CC(C)CC(=O)C1CCCN(C(=O)c2ccc(N3CCC(O)CC3)nc2)C1 (centres undefined),0.49
10,COc1ccc(-c2nc3ccccc3o2)cc1NC(=O)c1cc([N+](=O)[O-])ccc1N1CCOCC1,-1.81
11,Cc1cc(C(=O)NCc2nc(N)n[nH]2)c2c(C)nn(C)c2n1,0.15
12,CCC(=O)N1CCc2cc(S(=O)(=O)NCCC(=O)Nc3cccc(C)c3C)ccc21,-0.9
13,COc1ccc(NC(=O)c2cnc(Nc3ccc(C)c(Cl)c3)c3ccccc23)cc1OC,0.07
14,CN(Cc1ccccc1)C(=O)c1cc2c(=O)n(C)c3ccccc3c2s1,0.14
15,CCOc1ccc(N2CC(c3nc4ccccc4n3CCOc3ccc(OC)cc3)CC2=O)cc1 (centres undefined),-4.05
16,O=C(c1ccnc(CC2COc3ccccc3C2)c1)N1CCOCC1 (centres undefined),1.09
17,CSc1ncc(Cl)c(C(=O)Nc2ccc(S(=O)(=O)N3CCCC(C)C3)cc2)n1 (centres undefined),0
18,CCOc1ccc(-c2n[nH]c3c2C(c2ccccc2OC)N(c2ccc(Br)cc2)C3=O)cc1 (centres undefined),-0.62
19,Cc1[nH]c(=O)[nH]c(=O)c1CC(=O)NCc1ccc(-c2ncon2)cc1,-1.58
20,Cc1ccc(C)c(Nc2nnc(-c3ccc(C)c(S(=O)(=O)N4CCCCC4)c3)c3ccccc23)c1,-0.47
21,COc1ccc(C2=NC(c3ccncc3)=Nc3ccc(Br)cc3N2)cc1,-0.81
22,O=C(CSc1ccncc1)NC1CCOCC1Oc1cccc(F)c1 (centres undefined),-0.58
23,Cn1c(=O)c2c(nc(SCC(=O)Nc3ccc(F)cc3)n2Cc2ccc(Cl)cc2)n(C)c1=O,-2.04

row,Structure (SMILES),z-score
1,CN(C)C(=O)N1CCC(C(=O)NC2COCC2Cc2ccncc2)CC1 (centres undefined),-2.62
2,O=C1N(Cc2ccccc2)c2ccc(Cl)cc2C1(O)c1c[nH]c2ccccc12 (centres undefined),-2.44
3,CN(C)C1CN(Cc2cnc(-c3ccc(Cl)cc3)nc2)CC1O (centres undefined),-0.39
4,CCC(=O)N1CCc2cc(Br)cc(S(=O)(=O)CCC(=O)N3CCN(c4ccc(F)cc4)CC3)c21,3.68 (active)
5,Cc1c(NC(=O)c2cc(=O)c3ccccc3o2)c(=O)n(-c2ccccc2)n1C,-0.69
6,COc1ccccc1C1C(C(=O)N2CCCCC2)=C(C)Nc2nc3ccccc3n21 (centres undefined),-0.33
7,CCn1cc(C(=O)N(C)Cc2ccccc2)c(=O)c2cc(S(=O)(=O)N3CCCCCC3)ccc21,-2.08
8,COc1ccc(CCNCc2c(C(=O)O)c(C)n(Cc3cccc(C)c3)c2C)cc1OC,-1.27
9,Cc1cccc(C(=O)N2CCC[C@@]3(CN(Cc4ncc(C)[nH]4)CCC3O)C2)c1 (some centres undefined),0.68
10,O=S(=O)(NCC(c1ccccc1)N1CCc2ccccc21)c1ccccc1 (centres undefined),-0.54
11,Cc1ccc(-c2nc(S(=O)(=O)c3ccc(C)cc3)c(N3CCCCCC3)o2)cc1,-0.18
12,COc1ccc(-c2noc(CSc3nc(C)cc(=O)[nH]3)n2)cc1OC,-1.97
13,Cc1ccc(NC(=O)NC(C)c2c(-n3cccc3)sc(C)c2C)c(C)c1 (centres undefined),-1.6
14,CCc1ccc(NC(=O)CN2C(=O)C(c3ccccc3)=NC23CCCCCC3)cc1,-1.83
15,Cc1cccc(NC(=O)C2CCCN2S(=O)(=O)c2cccc3nsnc23)c1C (centres undefined),0.05
16,CCOc1ccccc1NC(=O)Cn1c(=O)n(Cc2ccco2)c(=O)c2sc3ccccc3c21,-1.53
17,O=C(c1ccc2c(c1)N(Cc1ccc(Cl)cc1)C(=O)c1ccccc1S2(=O)=O)N1CCCCC1,0.84
18,CC1CCCCN1Cc1c(O)ccc2c(=O)c(-c3cccc(Cl)c3)c(C(F)(F)F)oc12 (centres undefined),-3.67
19,CC(C)c1ccc2oc(-c3cc(NC(=O)c4cccs4)ccc3Cl)nc2c1,0.16
20,Cc1nn(C)c2c1C(NC(=O)c1cc(CC(C)C)on1)CCC2 (centres undefined),-0.15
